Source: PubChem (National Center for Advancing Translational Sciences (NCATS))
BRCA1 expr up = increases BRCA1 expression. Potency, µM (titrated, usually from 46.1 µM), hits mostly activators. MCF7-BRCA1-FFLuc reporter, luminescence, 48 h; response scale: scaled: vehicle 0%, 10 µM genistein 100%. AID 624202. hit rate 1.1% among 380,000; also: nearly all actives have a fitted effect of over 80% in size
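Activators of BRCA1 expression were detected as increased firefly luciferase luminescence in engineered MCF7 cells after 48 h compound incubation. Signals were scaled to genistein 10 microM as full activation.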
GLP-1R agonist = GLP-1 receptor (human) agonism | P43220 | HEK293 GLP-1R CRE-luciferase, luminescence, 4-6 h; cells express a hypersensitive GLP-1R form | Potency, µM (series often up to 45.6 µM), usual class: activators | hit rate 0.007% among 380,000
Target sequence (P43220 whole entry, looked up): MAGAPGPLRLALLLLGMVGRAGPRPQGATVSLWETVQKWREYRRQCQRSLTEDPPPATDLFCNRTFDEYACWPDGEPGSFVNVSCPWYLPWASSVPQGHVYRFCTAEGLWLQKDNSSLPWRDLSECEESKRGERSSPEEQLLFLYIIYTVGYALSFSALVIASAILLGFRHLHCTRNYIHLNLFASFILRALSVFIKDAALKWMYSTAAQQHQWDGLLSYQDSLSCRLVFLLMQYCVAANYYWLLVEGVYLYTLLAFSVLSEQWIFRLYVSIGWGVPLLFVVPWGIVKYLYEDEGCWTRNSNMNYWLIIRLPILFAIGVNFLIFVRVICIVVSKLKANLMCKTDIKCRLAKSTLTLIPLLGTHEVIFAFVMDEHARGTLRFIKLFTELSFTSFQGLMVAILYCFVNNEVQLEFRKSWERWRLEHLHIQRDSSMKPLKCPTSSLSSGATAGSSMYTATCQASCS
GLP1R cytotox = cytotoxicity in counter-screen for GLP-1R inverse agonists. HEK293 cAMP-luciferase reporter cells, luminescence, 24 h. Potency, µM (doses to about 38.3 µM), actives largely listed as inhibitors. hit rate 0.13% among 410,000;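 also: loss of luciferase light is scored as toxicity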
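Here, cytotoxicity is scored as loss of luminescence. The MLSMR collection was tested on cells seeded in medium containing 10% Nu serum, with a 24 hr compound exposure preceded by 12 hours of culture.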
Mito fusion yeast = mitochondrial division inhibition or fusion activation. AID 485298. Potency, µM (series often up to 46.1 µM), usual class: activators. hit rate 0.23% among 320,000. S. cerevisiae fusion-defective mutant growth rescue, CellTiterGlo 48 h; also: nearly all actives have a fitted effect of over 45% in size
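Read-out: ATP-based luminescence (CellTiterGlo, 10 min ambient) reporting growth of fusion-defective ts yeast after 48 hours at 37C on glycerol/ethanol YPEG medium in the presence of compound.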
GLP-1R inv ag = GLP-1 receptor (human) inverse agonism. HEK293 GLP-1R CRE-luciferase, luminescence, 24 h; GLP-1R form is constitutively active. Potency, µM (series often up to 38.3 µM), actives largely listed as inhibitors. P43220. hit rate 1.6% among 410,000; also: nearly all actives have a fitted effect of over 55% in size
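Luminescence readout: a drop in cAMP-driven luciferase signal flags inverse agonism at a constitutively active GLP-1R stably expressed in HEK293. Compound exposure lasted 24 hr at 37 deg C, 5% CO2.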
A number is an active result; – = inactive; ? = inconclusive; · = no result shown; [ ] = dose if it differs, or a comment. The list is not random: actives were taken first. Their share in the collection is about 2.8%. Calls follow the shape of the dose curve; as a rule, active = well fitted curve in the direction sought with a large enough effect; inconclusive = small, poorly fitted or top-dose-only effect, or another doubt; inactive = no such curve, though single readings can be large; an effect the other way counts as inactive or inconclusive.

SMILES	BRCA1 expr up	GLP-1R agonist	GLP1R cytotox	Mito fusion yeast	GLP-1R inv ag
O=C(NCc1cccc(F)c1F)C1CCC(=O)N(C2CCCCCC2)C1 (configuration not stated)	–	–	–	–	–
CCOC(=O)Cc1csc(NC(=O)CSC2=NCCS2)n1	–	–	–	–	–
COc1ccccc1NC(=S)NC(=O)c1c(-c2ccccc2Cl)noc1C	–	–	–	–	3.98µM
Cc1ccc(C(=O)Nc2ccc(C(F)(F)F)n(C)c2=O)cc1	–	–	–	–	–
CCN1CCN(c2cc(C)c3cc(NC(=O)c4ccccc4F)ccc3n2)CC1	·	·	–	–	–
Clc1ccc(SCCCCN2CCNCC2)cc1	–	–	–	–	1.8µM
CC1(C)CC(=O)c2sc(NC(=O)c3ccccc3)nc2C1	·	·	·	–	·
O=C(Nc1ccc2c(c1)CCC2)c1c(F)cccc1Cl	5µM	–	–	–	?
O=C(NC1CCC(C(=O)O)CC1)OCc1ccccc1 (configuration not stated)	–	–	–	–	–
COCCN(CCOC)C(=O)c1cc2sc3ccccc3c2s1	–	?	–	–	–
O=C1c2ccccc2NC(c2ccccc2O)N1c1ccc(F)cc1 (configuration not stated)	4µM	–	–	–	–
Cc1nc2sc(C(N)=O)c(N)c2c2c1CCCC2	–	–	–	–	1.12µM
CCCn1nnc(NC(=O)c2ccccc2Cl)n1	11.2µM	–	–	–	–
CN(C)c1ccc(-c2nnn(CC(=O)N3c4ccccc4CCc4ccccc43)n2)cc1	–	–	–	–	–
O=C(CON=C1c2ccccc2-c2ccccc21)NC12CC3CC(CC(C3)C1)C2	–	–	–	–	1µM
Clc1ccc(-c2nnc(C3CC3)o2)cc1	–	–	–	–	–
CCCCN1CCc2nc(N3CCN(C)CC3)ncc2C1	·	·	–	·	–
Cc1cccc(-c2ocnc2C(=O)Nc2ccccc2NC(=O)c2ccccn2)c1	–	–	?	?	0.5µM
Cn1nnnc1SCc1ccc(C(=O)Nc2nccs2)cc1	–	–	–	–	–
COC(=O)C1=C(C(=O)OC)[C@@H]2N(Cc3ccccc3)c3ccccc3[C@@]23C[C@@H](C(=O)OC)N(C(=O)c2cc(C)oc2C)C3=N1	–	–	–	·	11.2µM
COc1cc(Cn2c3ccc(NC(=O)CCc4ccccc4)cc3c(=O)n2C)ccc1F	–	–	?	·	2.2µM
COc1cccc(C(=O)NC(=S)Nc2ccccc2N2CCCC2)c1	–	–	?	–	5.01µM
COc1ccc(CN(C)C(=O)c2cc(-c3ccccc3)nc3ccc(C)cc23)c(OC)c1	–	–	?	·	5.62µM
O=C(c1cn(-c2ccccc2)nc1-c1ccccc1)N1CCOCC1	–	–	–	–	–
Cc1cc(NC(=O)c2cc(C)on2)no1	–	–	–	–	–
SMILES	BRCA1 expr up	GLP-1R agonist	GLP1R cytotox	Mito fusion yeast	GLP-1R inv ag
COc1ccc(-c2csc(N(CCCN(C)C)C(=O)c3ccc(C)cc3)n2)cc1	–	–	–	–	3.98µM
O=C(Cn1cc(SCc2c(F)cccc2Cl)c2ccccc21)N1CCCCCC1	·	·	–	·	10µM
CCOC(=O)c1c(C)n(C)c2ccc(O)c(CN(CC)CC)c12	–	–	–	–	–
COc1ccc(C(=O)Nc2ccc3[nH]c(-c4cccc(OC)c4)cc(=O)c3c2)cc1	–	–	–	–	–
Cc1cccc(C2Nc3ccccc3C(=O)N2c2ccccc2)n1 (configuration not stated)	–	–	–	–	–
CC12CCC(=O)N1C(C(=O)Nc1nc3ccc(F)cc3s1)CS2 (configuration not stated)	–	–	–	–	–
O=C(N/N=C\c1ccncc1)c1ccccc1O	–	–	–	–	–
CCOc1ccc(/C=N/N(C)c2ccccc2)cc1OC	4.5µM	–	–	–	–
CCC(=O)Nc1cccc(C2=NOC3(C2)C[C@@H](C(N)=O)N(C(=O)C(c2ccccc2)c2ccccc2)C3)c1 (some centres not stated)	–	–	–	–	–
CCN(CC)c1ccc(/C=C2\C(=O)N(c3nnc(C)c(=O)[nH]3)N=C2C)cc1	–	–	–	–	?
CCc1ccccc1N(CC)C(=O)C1CCN(c2ncnc3c2nc2n3CCCCC2)CC1	–	–	–	?	8.9µM
CC(c1ccccc1)n1c(-c2cccs2)nc2c(c(=O)c3ccccc3n2C)c1=O (configuration not stated)	–	–	–	22µM	–
COc1ccc(-c2noc(Cc3cccs3)n2)cc1	12.6µM	–	–	–	?
O=[N+]([O-])c1ccc2nc(N3CCCC3)sc2c1	8.91µM	–	–	–	–
CCN(CC(=O)Nc1c(F)cccc1F)C(=O)c1cc(-c2cccs2)nn1-c1ccccc1	–	–	?	–	10µM
Cc1c(C(=O)N2c3ccccc3Sc3ccccc32)cccc1[N+](=O)[O-]	–	–	?	–	1.8µM
Cc1cc(/C=C2/C(=O)N(C)C(=S)N2C)c(C)n1C1CC1	11.2µM	–	–	–	–
Cc1cc(N2CCN(C)CC2)nc2ccc(NC(=O)Nc3cccc(Cl)c3)cc12	·	·	?	·	10µM
CCOC(=O)c1ccc(N2C(=O)c3n[nH]c(-c4ccco4)c3C2c2ccc(C)cc2)cc1 (configuration not stated)	–	–	?	·	?
COCCN(C(=O)CCC(=O)Nc1cc(C)on1)C(C(=O)NC1CCCC1)c1ccccc1F (configuration not stated)	–	–	–	–	–
CCN1C(=O)c2ccccc2S(=O)c2ccc(C(=O)N3CCN(c4cc(Cl)ccc4C)CC3)cc21 (configuration not stated)	–	–	–	·	?
Cc1[nH]c2ccccc2c1C(=O)C(=O)Nc1ccc2c(c1)OCO2	2.5µM	–	–	–	–
COc1ccc(-n2nc(C(=O)NCC(=O)N3CCOCC3)c3ccccc3c2=O)c(OC)c1	–	–	–	–	–
Cc1ccc(-c2noc(-c3cc4ccccc4oc3=O)n2)cc1	–	–	–	–	–
COc1ccc(C(=O)CSc2nccn2C)cc1	8.9µM	–	–	–	–
SMILES	BRCA1 expr up	GLP-1R agonist	GLP1R cytotox	Mito fusion yeast	GLP-1R inv ag
CN(C)c1nccc(N(Cc2ccccc2)Cc2ccccc2)c1C#N	–	–	–	–	11µM
COc1cc(/C=N/N(c2ccccc2)c2ccccc2)ccc1O	–	–	?	–	?
CC(C)=CCN1CCN(Cc2cnc(N3CCOCC3)s2)CC1CCO (configuration not stated)	–	–	–	–	–
CCC(CC)C(=O)Nc1ccc(OCc2cc(=O)n3ccsc3n2)cc1	–	–	–	·	–
CCCN(CC1CC1)c1nc(C)nc(Nc2c(Cl)cc(Cl)cc2Cl)c1Cl	–	–	–	14.6µM	?
Cc1ccc(Nc2nc(N/N=C\c3ccc4c(c3)OCO4)nc(N3CCOCC3)n2)cc1	–	–	?	–	4.5µM
CCN1CCN(c2ncc3c(n2)CCN(Cc2ccc(C)s2)C3)CC1	·	·	–	·	?
COc1ccc(OC(=O)c2cnn(-c3ccccc3)c2C)cc1	10µM	–	–	–	?
